# Laboratory results as given in PubChem BioAssay (EPA / NIEHS).
# Inconclusive results are not listed. Calls of active or inactive are those of the source. Rule for the calls, unless noted: active = hit-call score of the fitted dose curve at least 0.9, where 1 is the maximum; inactive = score below 0.9.
# Legend:
# [1] = ATG_NFI_CIS: Attagene CIS-FACTORIAL HepG2 Assay for human Nuclear Factor I (NFI) (AID 2282989); conditions: HepG2 cis-regulatory reporter, NFI response element transcription; actives raise or lower the signal
# How it was run: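 Cells: human liver HepG2, transiently transfected with promoter-regulated reporter transcription units. Exposure 24 h. Detection: fluorescent RT-PCR products separated by capillary electrophoresis, normalised to DMSO negative control.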
# [2] = target: Myc proto-oncogene protein (Homo sapiens) (UniProt P01106); experiment: ATG_Myc_CIS: Attagene CIS-FACTORIAL HepG2 Assay for human Myelocytomatosis (Myc) Proto-Oncogene Transcription Factor (AID 2282990); conditions: HepG2, Attagene cis-reporter transcription factor activity; actives raise or lower the signal
# How it was run: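 Multiplexed cis-reporter transcription in HepG2 cells after 24 h chemical treatment. Reporter mRNA measured by RT-PCR and capillary electrophoresis fluorescence; activity fitted bidirectionally against DMSO control.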
# [3] = ATG_NF_kB_CIS: Attagene CIS-FACTORIAL HepG2 Assay for human Nuclear Factor Kappa B (NF-kB) (AID 2282991); conditions: HepG2 Attagene cis-factorial NF-kB reporter mRNA; actives raise or lower the signal
# How it was run: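 After 24 h compound incubation, transfected HepG2 cells yield total RNA; reporter cDNA is PCR-amplified, end-labelled with 6-FAM, HpaI-digested and analysed on a genetic analyser. Endogenous factor activity, DMSO-referenced bidirectional fit.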
# [4] = ATG_NRF2_ARE_CIS: Attagene CIS-FACTORIAL HepG2 Assay for human Nuclear Factor Erythroid 2 Related Factor 2 (NFR2) response to Antioxidant Response Elements (ARE) (AID 2282992); conditions: HepG2 Attagene ARE/NRF2 reporter, transcription factor activity; actives raise or lower the signal
# How it was run: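 HepG2 cells transiently transfected with multiplexed cis-regulated reporter transcription units measure endogenous transcription factor activity. Reporter mRNA at 24 h is quantified by RT-PCR, fluorescent labelling and capillary electrophoresis, with bidirectional fitting relative to DMSO.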
# [5] = ATG_Oct_MLP_CIS: Attagene CIS-FACTORIAL HepG2 Assay for human Octamer-Binding Transcription Factor (Oct) (AID 2282993); conditions: HepG2 Attagene cis-factorial Oct reporter, mRNA; actives raise or lower the signal
# How it was run: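 HepG2, transient MRTU transfection, cis promoter elements; 24 h dosing; RT-PCR/CE fluorescence read-out of reporter mRNA; fit both directions vs DMSO.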
# [6] = target: human Peroxisome Proliferator-activated Receptor alpha (PPARa), PPARA (gene 5465) (UniProt Q07869); experiment: ATG_PPARa_TRANS: Attagene TRANS-FACTORIAL HepG2 Assay for human Peroxisome Proliferator-activated Receptor alpha (PPARa) (AID 2283001; active = hit-call score of the fitted dose curve at least 0.9, where 1 is the maximum;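 for AC50: potency for gain of reporter signal over DMSO so agonist or activator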)
# How it was run: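 HepG2 cells transiently transfected with multiplexed GAL4-UAS reporter units and chimeric NR-Gal4 constructs were dosed for 24 h. Reporter mRNA was measured by RT-PCR with fluorescent labelling and capillary electrophoresis; gain of signal fitted against DMSO.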
# [7] = target: Cellular tumor antigen p53 (Homo sapiens) (UniProt P04637); experiment: ATG_p53_CIS: Attagene CIS-FACTORIAL HepG2 Assay for human p53 Transcription Factor (AID 2282994); conditions: HepG2 p53 cis-element reporter, Attagene mRNA; actives raise or lower the signal
# How it was run: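 HepG2 cells transiently transfected with multiplexed cis-regulated reporter transcription units read endogenous TF activity. After 24 h compound exposure, reporter mRNA was quantified by RT-PCR, fluorescent labelling, HpaI digestion and capillary electrophoresis; bidirectional fits versus DMSO baseline.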
# [8] = BSK_3C_TissueFactor: BioMAP Diversity Plus: 3C Assay for Tissue Factor Biomarker Activity (AID 2282997); conditions: BioMAP 3C HUVEC, tissue factor biomarker readout; actives raise or lower the signal
# How it was run: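 Endothelial monolayers (human umbilical vein, primary) are dosed, incubated 24 h, and assayed for Tissue Factor by ELISA; DMSO serves as negative control for bidirectional fitting.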
# [9] = BSK_3C_uPAR: BioMAP Diversity Plus: 3C Assay for Urokinase-type plasminogen activator receptor (uPAR) Biomarker Activity (AID 2282998); conditions: BioMAP 3C HUVEC, uPAR biomarker ELISA; actives raise or lower the signal
# How it was run: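 A multiplexed primary-cell system built on human umbilical vein endothelium was used, with chemical present for 24 h before reading. Cell-surface uPAR was detected by ELISA; signal change in either direction counted against DMSO.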
# [10] = BSK_4H_Eotaxin3: BioMAP Diversity Plus: 4H Assay for Eotaxin 3 Biomarker Activity (AID 2283000); conditions: primary human endothelial cells (HUVEC); actives raise or lower the signal;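 note: CCL26 protein level quantified by ELISA in parallel with SRB cytotoxicity check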
# How it was run: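 ELISA quantitation of CCL26 (Eotaxin-3) protein from chemically dosed human vascular endothelial cells at 24 h; increases and decreases both scored relative to DMSO-treated baseline.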
# Sequence of Myc proto-oncogene protein (Homo sapiens) (P01106 whole entry, looked up): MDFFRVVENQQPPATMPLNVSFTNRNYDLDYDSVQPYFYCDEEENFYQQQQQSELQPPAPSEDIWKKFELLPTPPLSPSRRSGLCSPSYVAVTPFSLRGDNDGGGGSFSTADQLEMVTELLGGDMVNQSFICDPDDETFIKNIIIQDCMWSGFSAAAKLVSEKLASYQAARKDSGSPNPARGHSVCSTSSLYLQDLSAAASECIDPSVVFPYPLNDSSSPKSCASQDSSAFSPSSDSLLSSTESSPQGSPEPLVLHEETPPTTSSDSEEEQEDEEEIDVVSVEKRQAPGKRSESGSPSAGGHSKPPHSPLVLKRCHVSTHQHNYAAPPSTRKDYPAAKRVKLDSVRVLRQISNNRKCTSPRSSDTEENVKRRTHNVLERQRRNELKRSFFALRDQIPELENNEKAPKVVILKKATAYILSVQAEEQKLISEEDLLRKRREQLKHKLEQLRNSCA
# Sequence of Cellular tumor antigen p53 (Homo sapiens) (P04637 whole entry, looked up): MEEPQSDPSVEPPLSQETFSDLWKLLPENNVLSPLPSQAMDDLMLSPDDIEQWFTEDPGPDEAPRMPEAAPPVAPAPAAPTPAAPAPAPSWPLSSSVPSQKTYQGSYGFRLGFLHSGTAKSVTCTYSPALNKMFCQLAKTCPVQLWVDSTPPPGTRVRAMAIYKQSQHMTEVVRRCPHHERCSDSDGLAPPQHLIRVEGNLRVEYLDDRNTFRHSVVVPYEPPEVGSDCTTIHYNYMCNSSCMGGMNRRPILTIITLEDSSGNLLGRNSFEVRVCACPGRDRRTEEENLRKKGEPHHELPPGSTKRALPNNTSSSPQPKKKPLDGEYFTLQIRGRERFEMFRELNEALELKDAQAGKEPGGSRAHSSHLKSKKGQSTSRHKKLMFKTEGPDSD
# Sequence of human Peroxisome Proliferator-activated Receptor alpha (PPARa), PPARA (gene 5465) (Q07869 whole entry, looked up, the tested form may be a part): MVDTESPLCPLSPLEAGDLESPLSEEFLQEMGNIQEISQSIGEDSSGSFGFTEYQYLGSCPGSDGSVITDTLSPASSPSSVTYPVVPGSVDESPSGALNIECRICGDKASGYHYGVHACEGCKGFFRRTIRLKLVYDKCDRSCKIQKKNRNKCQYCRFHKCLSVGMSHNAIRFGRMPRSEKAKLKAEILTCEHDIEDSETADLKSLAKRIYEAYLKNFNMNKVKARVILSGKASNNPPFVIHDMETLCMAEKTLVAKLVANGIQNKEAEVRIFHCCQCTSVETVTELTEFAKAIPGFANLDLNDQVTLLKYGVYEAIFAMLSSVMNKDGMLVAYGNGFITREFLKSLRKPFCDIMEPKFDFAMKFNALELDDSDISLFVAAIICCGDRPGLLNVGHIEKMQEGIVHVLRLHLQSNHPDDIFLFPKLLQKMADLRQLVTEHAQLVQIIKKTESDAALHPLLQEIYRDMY
smiles,measurement,setting,value
O=C(O)CCCC[C@@H]1SC[C@@H]2NC(=O)N[C@@H]21,outcome,[1],inactive
same,outcome,[2],inactive
same,outcome,[3],inactive
same,outcome,[4],inactive
same,outcome,[5],inactive
same,outcome,[6],inactive
CC=CC(=O)N(CC)c1ccccc1C,outcome,[1],inactive
same,outcome,[2],inactive
same,outcome,[4],inactive
same,outcome,[5],inactive
same,outcome,[7],inactive
CC1(C)O[C@@H]2C[C@H]3[C@@H]4C[C@H](F)C5=CC(=O)C=C[C@]5(C)[C@@]4(F)[C@@H](O)C[C@]3(C)[C@]2(C(=O)CO)O1,outcome,[1],inactive
same,outcome,[2],inactive
same,outcome,[4],inactive
same,outcome,[5],inactive
CCC(C)(C)C1CCCCC1OC(C)=O (configuration not stated),outcome,[1],inactive
same,outcome,[2],inactive
same,AC50,[4],134 µM (active)
same,outcome,[5],inactive
same,outcome,[7],inactive
Cc1ccc2oc(=O)ccc2c1,outcome,[1],inactive
same,outcome,[2],inactive
same,outcome,[3],inactive
same,AC50,[4],58.4 µM (active)
same,outcome,[5],inactive
same,outcome,[6],inactive
Cc1cc(C)c(C)c(C)c1,outcome,[1],inactive
same,outcome,[2],inactive
same,outcome,[4],inactive
same,outcome,[5],inactive
same,outcome,[7],inactive
CCN(CC)c1ccc(C(=O)c2ccccc2C(=O)O)c(O)c1,outcome,[1],inactive
same,outcome,[2],inactive
same,outcome,[3],inactive
same,outcome,[4],inactive
same,outcome,[5],inactive
same,outcome,[6],inactive
O=C(O)CC(C(=O)O)C(CC(=O)O)C(=O)O (configuration not stated),outcome,[1],inactive
same,outcome,[2],inactive
same,outcome,[3],inactive
same,outcome,[4],inactive
same,outcome,[5],inactive
same,outcome,[7],inactive
same,outcome,[6],inactive
CC(CC=O)c1ccccc1 (configuration not stated),outcome,[1],inactive
same,outcome,[2],inactive
same,AC50,[4],121 µM (active)
same,outcome,[5],inactive
same,outcome,[7],inactive
C[C@]12C=CC(=O)C=C1CC[C@@H]1[C@@H]2[C@@H](O)C[C@@]2(C)[C@H]1CC[C@]2(O)C(=O)CO,outcome,[1],inactive
same,outcome,[2],inactive
same,outcome,[3],inactive
same,outcome,[4],inactive
same,outcome,[5],inactive
same,outcome,[7],inactive
same,outcome,[6],inactive
NNC(=O)c1cccc(C(=O)NN)c1,outcome,[1],inactive
same,outcome,[2],inactive
same,outcome,[4],inactive
same,outcome,[5],inactive
same,outcome,[7],inactive
O=C(Nc1cccc(C(F)(F)F)c1)c1cc(Br)cc(Br)c1O,AC50,[1],100 µM (active)
same,AC50,[2],166 µM (active)
same,AC50,[3],169 µM (active)
same,AC50,[4],0.851 µM (active)
same,AC50,[5],2.95 µM (active)
same,AC50,[7],147 µM (active)
same,AC50,[6],1.58 µM (active)
O=S1(=O)OC(c2ccc(O)cc2)(c2ccc(O)cc2)c2ccccc21,outcome,[1],inactive
same,outcome,[2],inactive
same,outcome,[4],inactive
same,outcome,[5],inactive
CC1(C)[C@H]2CC[C@]1(C)C(=O)C2,outcome,[1],inactive
same,outcome,[2],inactive
same,outcome,[4],inactive
same,outcome,[5],inactive
same,outcome,[7],inactive
CC(C)=CCC/C(C)=C\C#N,outcome,[1],inactive
same,outcome,[2],inactive
same,AC50,[4],26.5 µM (active)
same,outcome,[5],inactive
same,outcome,[7],inactive
CCCCC(CC)COC(=O)c1ccccc1 (configuration not stated),outcome,[1],inactive
same,outcome,[2],inactive
same,outcome,[3],inactive
same,outcome,[4],inactive
same,outcome,[5],inactive
same,outcome,[6],inactive
CC=CC(F)(F)C(F)(F)C(F)(F)F,outcome,[1],inactive
same,outcome,[2],inactive
same,outcome,[3],inactive
same,outcome,[4],inactive
same,outcome,[5],inactive
same,outcome,[7],inactive
same,outcome,[6],inactive
Nc1ccc(Cl)cc1Cl,outcome,[1],inactive
same,outcome,[2],inactive
same,outcome,[3],inactive
same,outcome,[4],inactive
same,outcome,[5],inactive
same,outcome,[7],inactive
same,outcome,[6],inactive
Cc1ccc(C2OC[C@@H]3OC(c4ccc(C)cc4)O[C@H]([C@H](O)CO)[C@@H]3O2)cc1 (some centres not stated),outcome,[1],inactive
same,outcome,[2],inactive
same,AC50,[4],100 µM (active)
same,outcome,[5],inactive
same,outcome,[7],inactive
CC1=CC[C@H](C(C)C)C=C1,outcome,[1],inactive
same,outcome,[2],inactive
same,AC50,[4],27.7 µM (active)
same,outcome,[5],inactive
same,outcome,[7],inactive
OCCCS,outcome,[1],inactive
same,outcome,[2],inactive
same,outcome,[4],inactive
same,outcome,[5],inactive
same,outcome,[7],inactive
CCN(CC#N)c1cccc(C)c1,outcome,[1],inactive
same,outcome,[2],inactive
same,outcome,[4],inactive
same,outcome,[5],inactive
same,outcome,[7],inactive
C=C(C)[C@H]1CC=C(C)CC1,outcome,[1],inactive
same,outcome,[2],inactive
same,outcome,[4],inactive
same,outcome,[5],inactive
same,outcome,[7],inactive
O=c1c2ccccc2oc2ccccc12,outcome,[1],inactive
same,outcome,[2],inactive
same,outcome,[3],inactive
same,AC50,[4],26.9 µM (active)
same,outcome,[5],inactive
same,AC50,[8],3.97 µM (active)
same,outcome,[9],inactive
same,outcome,[10],inactive
same,outcome,[6],inactive
N[C@H]1C(O)O[C@H](CO)[C@H](O)[C@@H]1O (some centres not stated),outcome,[1],inactive
same,outcome,[2],inactive
same,outcome,[4],inactive
same,outcome,[5],inactive
same,outcome,[7],inactive
CN(C)CCCN(C)C,outcome,[1],inactive
same,outcome,[2],inactive
same,outcome,[4],inactive
same,outcome,[5],inactive
same,outcome,[7],inactive
CC(C)(C)c1ccc(N)cc1,outcome,[1],inactive
same,outcome,[2],inactive
same,outcome,[4],inactive
same,outcome,[5],inactive
CC(C)(C)C1CCCCC1=O (configuration not stated),outcome,[1],inactive
same,outcome,[2],inactive
same,outcome,[3],inactive
same,outcome,[4],inactive
same,outcome,[5],inactive
same,outcome,[6],inactive
CC(C)(C)c1ccc(-c2ccc(C(C)(C)C)cc2)cc1,outcome,[1],inactive
same,outcome,[2],inactive
same,outcome,[4],inactive
same,outcome,[5],inactive
CCCCCCCC/C=C\CCCCCCCC(=O)OCCO,outcome,[1],inactive
same,outcome,[2],inactive
same,AC50,[3],68.1 µM (active)
same,AC50,[4],40.8 µM (active)
same,outcome,[5],inactive
same,AC50,[6],8.71 µM (active)
COC(F)(F)C(F)(C(F)(F)F)C(F)(F)F,outcome,[1],inactive
same,outcome,[2],inactive
same,outcome,[3],inactive
same,outcome,[4],inactive
same,outcome,[5],inactive
same,outcome,[7],inactive
same,outcome,[6],inactive
c1cc(C(c2ccc(OCC3CO3)cc2)C(c2ccc(OCC3CO3)cc2)c2ccc(OCC3CO3)cc2)ccc1OCC1CO1 (configuration not stated),AC50,[1],22 µM (active)
same,outcome,[2],inactive
same,AC50,[4],21.1 µM (active)
same,AC50,[5],25.6 µM (active)
